Compound activity from PubChem BioAssay.
Vaccinia mCherry: vaccinia inhibition (mCherry reporter) | Vaccinia virus mCherry reporter infection, fluorescence | Potency, µM (highest dose often 36.5 µM), hits mostly inhibitors | 310,000 compounds, 0.63% hits | AID 720579; calls by dose curve; tested in A549 cells; further: nearly all actives have a fitted effect of over 35% in size
Pf growth 48h: inhibits P. falciparum growth in the first generation, 48 h; AID 504832; Potency, µM (series often up to 28.7 µM), hits mostly inhibitors; P. falciparum luciferase growth in erythrocytes, 48 h; 310,000 compounds, 5.9% hits
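Cell-based growth assay: transgenic P. falciparum expressing firefly luciferase, cultured in red cells within RPMI 1640 containing 0.5% w/v Albumax, 24 mM bicarbonate and gentamycin. A drop in luciferase activity indicates inhibition.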
Pf growth 96h: inhibits malaria parasite growth, 96 h; P. falciparum luciferase reporter growth, 96 h; Potency, µM (series often up to 28.7 µM), most hits filed as inhibitors; 320,000 compounds, 6.9% hits; AID 504834
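Luminescence readout: decreased luciferase signal marks inhibited growth of reporter-expressing P. falciparum in infected red cells (2% hematocrit, 0.05% parasitemia final), exposed to compound two generations (96 h, 37 C, 5% CO2).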
AMA1-RON2 inh: AMA1-RON2 (P. falciparum) interaction inhibition. AlphaScreen AMA1-biotinylated RON2 peptide binding. Potency, µM (series often up to 58.2 µM), most hits filed as inhibitors. 360,000 compounds, 0.2% hits. AID 720542; further: nearly all actives have a fitted effect of over 45% in size
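AMA1 (3D7) with his tag at 25 nM final met compounds first, then biotinylated RON2 peptide at 25 nM; detection used donor plus acceptor beads, 10 µg/mL apiece, read by AlphaScreen after 30 min at room temperature.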
Vaccinia Venus: inhibitors of vaccinia virus (Venus reporter) | 330,000 compounds, 0.46% hits | Potency, µM (titrated, usually from 36.5 µM), actives largely listed as inhibitors | Vaccinia virus Venus reporter expression, fluorescence; calls by dose curve; tested in A549 cells; further: nearly all actives have a fitted effect of over 30% in size
A number is an active result; ! = repeats disagree; [ ] = dose if it differs, or a comment. Compounds with a hit are over-represented: about 8.7% of the library has one in this group of screens. Unless noted, the call rests on the fitted dose curve; in most records, active means well fitted curve in the direction sought with a large enough effect; inconclusive means small, poorly fitted or top-dose-only effect, or another doubt; inactive means no such curve, though single readings can be large; an effect the other way counts as inactive or inconclusive.

What do the screens show for `Cc1cc(Nc2cnc3ccccc3n2)n(-c2ccccc2)n1`?
Vaccinia mCherry: inconclusive; Pf growth 48h: inconclusive; Pf growth 96h: inconclusive; AMA1-RON2 inh: inactive; Vaccinia Venus: inactive

Results for CCCCN1CC(O)C(O)C(O)C1CO (stereo not given) ?
Pf growth 48h: inactive; Pf growth 96h: inconclusive

Results for CCOC(=O)c1c(C)[nH]c(C)c1S(=O)(=O)N1CCC(C(=O)N2CCN(c3ccccc3)CC2)CC1 ?
Vaccinia mCherry: inactive; Vaccinia Venus: inactive

Results for Cc1cc(C)c(COCc2cc(/C=N/O)c(C)cc2C)cc1/C=N/O ?
Vaccinia mCherry: inactive; Pf growth 96h: 10µM; AMA1-RON2 inh: inactive; Vaccinia Venus: inconclusive

What do the screens show for `COc1ccc(CCNc2ncnc3onc(C)c23)c(OC)c1`?
Vaccinia mCherry: inconclusive; Vaccinia Venus: inactive

Results for CN(C)c1ccc(CNc2ccc3c(c2)ncn3C)cc1 ?
Pf growth 96h: inactive; AMA1-RON2 inh: 27µM

What do the screens show for `CC1(C)OB(c2cnc(C#N)nc2)OC1(C)C`?
Vaccinia mCherry: inactive; Vaccinia Venus: inactive

Results for O=c1oc2c3c4c(cc2s1)CCCN4CCC3 ?
AMA1-RON2 inh: 14µM

How did COc1ccccc1N1CCN(C(=O)c2c(C)cc(=O)oc2C)CC1 do in these assays?
Pf growth 48h: inactive; AMA1-RON2 inh: inactive; Vaccinia Venus: inactive

What do the screens show for `CCOC(=O)c1ccccc1NC(=O)Cn1c(=O)n(-c2ccc(CC)cc2)c(=O)c2c(C)c(C(=O)N(C)C)sc21`?
Vaccinia mCherry: inactive; Vaccinia Venus: inactive

How did COc1ccc(-c2cn3c(n2)sc2cc(C(=O)NCC(C)c4ccccc4)ccc23)cc1 (stereo not given) do in these assays?
Vaccinia mCherry: inactive; Vaccinia Venus: inactive

How did CC(C)CC(=O)Nc1nnc(SCc2cc(=O)n3ccccc3n2)s1 do in these assays?
Vaccinia mCherry: inactive; Vaccinia Venus: inactive

How did COC(=O)C1=C(C)NC2=C(C(=O)CCC2)C1c1cccs1 (stereo not given) do in these assays?
Pf growth 48h: inactive

Results for Cn1cccc1/C=N/N1CCN(Cc2cccc3ccccc23)CC1 ?
Vaccinia mCherry: inactive; Pf growth 48h: inactive; Pf growth 96h: inactive; AMA1-RON2 inh: 20µM; Vaccinia Venus: inactive

What do the screens show for `O=C(CC(=O)c1ccccc1)Nc1ccccc1C(F)(F)F`?
Vaccinia mCherry: inactive; Pf growth 48h: inactive; Pf growth 96h: 12µM; AMA1-RON2 inh: inactive; Vaccinia Venus: inactive

Results for O=C1CN(C(=O)COc2ccc(Cl)c(Cl)c2)c2ccccc2N1 ?
Vaccinia mCherry: inactive; Pf growth 48h: 13µM; Pf growth 96h: 3.3µM; AMA1-RON2 inh: inactive; Vaccinia Venus: inactive

How did COc1ccc(-c2c[n+](CC(=O)c3ccccc3)c3n2CCCCC3)cc1 do in these assays?
Pf growth 48h: inconclusive; Pf growth 96h: inconclusive; AMA1-RON2 inh: inactive

Results for COc1cccc(NC(=O)CSc2nc3n[nH]c(C)c3c(=N)n2-c2cccc(OC)c2)c1 ?
Pf growth 48h: 10µM; Pf growth 96h: inactive; AMA1-RON2 inh: inactive; Vaccinia Venus: inconclusive

Results for CS(=O)(=O)N1N=C(c2ccccc2)CC1c1ccc2c(c1)OCO2 (stereo not given) ?
Vaccinia mCherry: inactive; Pf growth 48h: inactive; Pf growth 96h: inactive; AMA1-RON2 inh: inactive; Vaccinia Venus: inactive

What do the screens show for `O=C(Nc1cccc(Br)c1)c1ccc2c(c1)SC1=NS(=O)(=O)CCN12`?
Pf growth 48h: 11.7µM; Pf growth 96h: 11.7µM; AMA1-RON2 inh: inactive

How did COCCCNC(=O)CSc1nc(-c2ccc(OC)cc2)[nH]c1-c1ccc(OC)cc1 do in these assays?
Vaccinia mCherry: inactive; Vaccinia Venus: inactive

Results for CCOC(=O)c1c(C)oc2nc(C)nc(N3CCN(c4cc(Cl)ccc4C)CC3)c12 ?
Vaccinia mCherry: inactive; Vaccinia Venus: inactive

What do the screens show for `CC1=C(C(=O)NC2CCCCC2C)C2(CCC(C)CC2)OC1=O` (stereo not given)?
Vaccinia mCherry: inactive; Pf growth 48h: 9.3µM; Pf growth 96h: inactive; AMA1-RON2 inh: inactive; Vaccinia Venus: inactive

What do the screens show for `COc1ccc(OC)c(/C=C/C(=O)Nc2cccc(S(=O)(=O)NC3=NCCCCC3)c2)c1`?
Pf growth 48h: 10.4µM; Pf growth 96h: inconclusive; AMA1-RON2 inh: inactive

What do the screens show for `Oc1ccccc1CN1CCC(C(O)(c2ccccc2)c2ccccc2)CC1`?
Vaccinia mCherry: inactive; Pf growth 48h: 7.4µM; Pf growth 96h: inactive; AMA1-RON2 inh: inactive; Vaccinia Venus: inactive

How did COc1ccc(-c2noc(-c3ccc(NCCc4ccccc4)c([N+](=O)[O-])c3)n2)cc1OC do in these assays?
Vaccinia mCherry: inactive; Vaccinia Venus: inactive

Results for O=C(CC(c1ccccc1)c1ccccc1O)N1CCCC1 (stereo not given) ?
Vaccinia mCherry: inactive[1.46 µM]; Pf growth 48h: inactive; AMA1-RON2 inh: inactive; Vaccinia Venus: inactive

Results for Fc1ccc(Nc2c(-c3c[nH]c4ccccc34)nc3ccccn23)cc1 ?
Vaccinia mCherry: inactive; Vaccinia Venus: inactive

Results for COc1ccc(C2CC(c3ccccc3)=NN2c2ccc(N)cc2)cc1 (stereo not given) ?
Vaccinia mCherry: inactive; Pf growth 48h: inconclusive; Pf growth 96h: inconclusive; AMA1-RON2 inh: inactive[2.32 µM]; Vaccinia Venus: inactive

What do the screens show for `O=S1(=O)CCO[C@H]2CCCC[C@@H]2N1Cc1ccccc1F`?
Vaccinia mCherry: inactive; Vaccinia Venus: inactive

What do the screens show for `CCN(CC)c1ccc(CNc2ccc3c(c2)ncn3C(C)(C)C)cc1`?
Vaccinia mCherry: inconclusive; Pf growth 48h: inactive; Pf growth 96h: inactive; AMA1-RON2 inh: 28µM; Vaccinia Venus: inactive

How did Cc1ccc(C)c(Nc2nc(N)c3ccccc3n2)c1 do in these assays?
Vaccinia mCherry: inactive; Pf growth 48h: inactive[5.75 µM]; Pf growth 96h: inactive; AMA1-RON2 inh: inactive; Vaccinia Venus: inactive

How did CC1=CC(C)(C)N(C(=O)CNC2CCCCC2)c2cc(C)ccc21 do in these assays?
Vaccinia mCherry: inactive; Pf growth 48h: 9.28µM; Pf growth 96h: inconclusive; AMA1-RON2 inh: inactive; Vaccinia Venus: inactive

How did O=c1c(-c2ccc(O)cc2)coc2cc(O)ccc12 do in these assays?
Vaccinia mCherry: inconclusive; AMA1-RON2 inh: inactive; Vaccinia Venus: 0.63µM!

What do the screens show for `CCc1c(C)nc2c(C#N)c[nH]n2c1=O`?
Pf growth 48h: inactive; Pf growth 96h: 0.52µM; AMA1-RON2 inh: inactive
